Consider 39 compounds from PubChem BioAssay.

Structures are written as SMILES.

Tumor necrosis factor receptor superfamily member 10B (Homo sapiens), sequence (O14763 whole entry, looked up): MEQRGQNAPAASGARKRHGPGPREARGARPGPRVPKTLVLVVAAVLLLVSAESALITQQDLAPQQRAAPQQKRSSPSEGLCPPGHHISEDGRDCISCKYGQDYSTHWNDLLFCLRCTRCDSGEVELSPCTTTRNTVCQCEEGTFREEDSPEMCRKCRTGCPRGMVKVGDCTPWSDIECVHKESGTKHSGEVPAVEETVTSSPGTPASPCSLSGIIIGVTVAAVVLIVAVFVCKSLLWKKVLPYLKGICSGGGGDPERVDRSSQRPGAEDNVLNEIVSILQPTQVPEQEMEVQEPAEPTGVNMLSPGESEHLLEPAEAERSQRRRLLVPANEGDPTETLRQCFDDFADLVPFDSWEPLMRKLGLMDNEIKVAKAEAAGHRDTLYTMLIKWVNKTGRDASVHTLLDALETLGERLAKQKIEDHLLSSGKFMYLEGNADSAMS

The first test addresses Tumor necrosis factor receptor superfamily member 10B (Homo sapiens) (UniProt O14763). Kind of test: viability loss of caspase-8 NB7 cells with TRAIL – with/without TRAIL, luminescence panel, confirmation (AID 651596). The following applies: NB7 neuroblastoma + caspase-8, TRAIL sensitization, NB7 Caspase-8, with TRAIL, mean of runs, at 10 µM, stronger effect = higher value.
In the case of `COc1ccc2oc(C(=O)Nc3nc4ccccc4[nH]3)c(C)c2c1`, the activity came to 89.7%.
For the compound `CCN1CCN(Cc2ccc(NC(=O)c3cc(NC(=O)c4cncc(-c5cccs5)c4)cc(OC)c3)cc2C(F)(F)F)CC1`, the activity was found to be 68%.
Take `O=[N+]([O-])c1c(Nc2ccccc2O)cc(Cl)c2nonc12`: the activity came out at 63.9%.
Take `COc1ccccc1C(CNc1ccc(S(=O)(=O)N2CCCC2)cc1[N+](=O)[O-])N(C)C` (stereo not drawn): the activity turned out to be 52.1%.
On the same count and under the same terms, under `COc1ccc(-c2cc(CNc3nc(NC(C)C)nc4cc(-c5ccccc5)sc34)on2)cc1` stands 91.6%; under `Cc1ccc2nc(-c3sc4nc(C)ccc4c3N)[nH]c2c1`, 23.9%.
On to `NC(c1csc(NC(=O)Nc2ccc(OC(F)(F)F)cc2)n1)C1CCCCC1` (stereo not drawn), for which the activity is 63.7%.
For the compound `COc1ccc(OC)c2sc(N(CCN(C)C)C(=O)/C=C/c3cccs3)nc12`, the activity amounted to 95.2%.
As to `N#Cc1cc2c(nc1SCC(=O)Nc1nccs1)CCCCC2`, the activity stood at 67.8%.
Consider `COc1ccccc1NC(=O)c1nc(S(=O)(=O)Cc2ccccc2)ncc1Cl`, for which the activity stood at 90.7%.
With `Cc1cc(N)n2nc(-c3ccccc3)cc2n1`, the activity is 77.2%.
As to `CS(=O)(=O)c1nc(-c2ccc(Br)cc2)cc(-c2ccccc2)c1C#N`, the activity turned out to be 94%.
For the compound `Cc1ccc(-c2cnc3cc(C)nn3c2)cc1`, the activity was determined as 73.9%.
On to `COc1ccc2cc3cc(C(=O)NC4CC4)sc3nc2c1`, for which the activity was 80%.
For `Oc1cc(NCc2ccc(F)cc2)cc2cccnc12`, the activity was 36.8%.
On to `N/C(=N\OC(=O)c1ccc(Cl)cc1)c1ccn[nH]1`, for which the activity came out at 94.7%.
In the case of `CCOC(=O)c1sc(N(Cc2ccccc2)C(=O)CCl)nc1C`, the activity was 99.1%.
Take `Cc1cccc(-c2nc3cc(NC(=O)C4CCCO4)ccc3o2)c1` (stereo not drawn): the activity stood at 66.7%.
Regarding `CC(C)OC(=O)Nc1ccc2c(c1)N(C(=O)N1CCN(C)CC1)c1ccccc1CC2`, the activity was found to be 86.2%.
`COc1ccc(C=C2CCc3ccccc3C2=O)cc1`: the activity is 90.9%.
As for `COc1ccc(CSc2nc3ccccc3[nH]2)cc1`, the activity was 70.8%.
As for `Cc1onc(C(=O)N2CCC(Cc3ccccc3)CC2)c1[N+](=O)[O-]`, the activity was determined as 97.8%.
With `O=C(CCl)N(Cc1ccccc1)c1ccccc1`, the activity was 99%.
Take `CN=c1scc(C)n1/N=C/c1ccc2c(c1)OCO2`: the activity was determined as 56.7%.
Same read-out and setting: under `Cc1cccc2sc(NNC(=O)c3cc(-c4cccs4)nc4ccccc34)nc12` stands 25.2%; under `COc1ccc(Oc2c(Cl)cnn(-c3ccc(C)cc3)c2=O)cc1`, 96.9%; under `O=C(Nc1nc2ccccc2[nH]1)c1ccccc1`, 88%.
Consider `Cc1ccc(OCCSCc2nnc(NC(=O)Nc3cccc(Cl)c3)s2)cc1`, for which the activity was determined as 36.6%.
`CCOc1ccc(/C=N/Nc2ccccn2)cc1`: the activity came out at 53.4%.
On to `NC(Cc1ccc(C(F)(F)F)cc1)c1csc(Nc2nncc3ccccc23)n1` (stereo not drawn), for which the activity came to 38.8%.
`COc1ccc2oc(-c3ccccc3)cc(=O)c2c1`: the activity stood at 76.1%.
Turning to `Cc1ccc(C(=O)Nc2ccc3ccccc3n2)cc1`, the activity is 58.6%.
Regarding `COc1cc(C2Nc3ccccc3C(=O)N2c2ccc3c(c2)OCCO3)ccc1OCC(C)C` (stereo not drawn), the activity amounted to 64.9%.
In the case of `O=C(Nc1ccc(NC(=O)C2CCCCC2)cn1)c1ccco1`, the activity came to 76.2%.
On to `O=c1c2c(-c3ccccc3)csc2nc2c3ccccc3c(NCCN3CCOCC3)nn12`, for which the activity was found to be 89.5%.
On to `O=C(Nc1nc2cc3c(cc2s1)OCCO3)c1ccc([N+](=O)[O-])o1`, for which the activity was 63.8%.
Still for that read-out and setting: under `Oc1ccccc1-c1n[nH]c(-c2ccccc2O)n1` stands 47.8%.
For `Cc1ccc(C2CC(c3cccs3)=NN2C(=O)CCl)cc1` (stereo not drawn), the activity was 98.8%.
Regarding `O=c1c2[nH]c3ccc(F)cc3c2ncn1C1CCCCC1`, the activity came to 59.1%.

Test system in another test: not listed separately
Described as above. The conditions noted are these: NB7 neuroblastoma + caspase-8, without TRAIL, NB7 Caspase-8, without TRAIL, mean of runs, at 10 µM.
`COc1ccc2oc(C(=O)Nc3nc4ccccc4[nH]3)c(C)c2c1`: the activity amounted to 85.3%.
With `CCN1CCN(Cc2ccc(NC(=O)c3cc(NC(=O)c4cncc(-c5cccs5)c4)cc(OC)c3)cc2C(F)(F)F)CC1`, the activity was determined as 91.9%.
Consider `O=[N+]([O-])c1c(Nc2ccccc2O)cc(Cl)c2nonc12`, for which the activity was found to be 98.3%.
Turning to `COc1ccccc1C(CNc1ccc(S(=O)(=O)N2CCCC2)cc1[N+](=O)[O-])N(C)C` (stereo not drawn), the activity was determined as 55.8%.
For the compound `COc1ccc(-c2cc(CNc3nc(NC(C)C)nc4cc(-c5ccccc5)sc34)on2)cc1`, the activity came out at 92.4%.
For the compound `Cc1ccc2nc(-c3sc4nc(C)ccc4c3N)[nH]c2c1`, the activity came out at 7.22%.
Turning to `NC(c1csc(NC(=O)Nc2ccc(OC(F)(F)F)cc2)n1)C1CCCCC1` (stereo not drawn), the activity turned out to be 92.2%.
As to `COc1ccc(OC)c2sc(N(CCN(C)C)C(=O)/C=C/c3cccs3)nc12`, the activity worked out at 98.8%.
For `N#Cc1cc2c(nc1SCC(=O)Nc1nccs1)CCCCC2`, the activity was determined as 69.2%.
Same read-out and setting: under `COc1ccccc1NC(=O)c1nc(S(=O)(=O)Cc2ccccc2)ncc1Cl` stands 99.2%.
Take `Cc1cc(N)n2nc(-c3ccccc3)cc2n1`: the activity amounted to 68.2%.
As for `CS(=O)(=O)c1nc(-c2ccc(Br)cc2)cc(-c2ccccc2)c1C#N`, the activity is 98.9%.
Consider `Cc1ccc(-c2cnc3cc(C)nn3c2)cc1`, for which the activity is 66.8%.
On to `COc1ccc2cc3cc(C(=O)NC4CC4)sc3nc2c1`, for which the activity amounted to 81.4%.
Consider `Oc1cc(NCc2ccc(F)cc2)cc2cccnc12`, for which the activity came out at 33.5%.
`N/C(=N\OC(=O)c1ccc(Cl)cc1)c1ccn[nH]1`: the activity was 91%.
As to `CCOC(=O)c1sc(N(Cc2ccccc2)C(=O)CCl)nc1C`, the activity is 76.5%.
As to `Cc1cccc(-c2nc3cc(NC(=O)C4CCCO4)ccc3o2)c1` (stereo not drawn), the activity was 64.7%.
Take `CC(C)OC(=O)Nc1ccc2c(c1)N(C(=O)N1CCN(C)CC1)c1ccccc1CC2`: the activity came out at 84.2%.
Regarding `COc1ccc(C=C2CCc3ccccc3C2=O)cc1`, the activity was determined as 91.4%.
In the case of `COc1ccc(CSc2nc3ccccc3[nH]2)cc1`, the activity is 83.3%.
For the compound `Cc1onc(C(=O)N2CCC(Cc3ccccc3)CC2)c1[N+](=O)[O-]`, the activity came out at 98.1%.
In the case of `O=C(CCl)N(Cc1ccccc1)c1ccccc1`, the activity was found to be 98.9%.
`CN=c1scc(C)n1/N=C/c1ccc2c(c1)OCO2`: the activity is 42.2%.
As for `Cc1cccc2sc(NNC(=O)c3cc(-c4cccs4)nc4ccccc34)nc12`, the activity came out at 26.2%.
Regarding `COc1ccc(Oc2c(Cl)cnn(-c3ccc(C)cc3)c2=O)cc1`, the activity turned out to be 89.9%.
As to `O=C(Nc1nc2ccccc2[nH]1)c1ccccc1`, the activity stood at 84.5%.
Same read-out and setting: under `Cc1ccc(OCCSCc2nnc(NC(=O)Nc3cccc(Cl)c3)s2)cc1` stands 43.7%.
On the same count and under the same terms, under `CCOc1ccc(/C=N/Nc2ccccn2)cc1` stands 41.2%; under `NC(Cc1ccc(C(F)(F)F)cc1)c1csc(Nc2nncc3ccccc23)n1` (stereo not drawn), 89.1%; under `COc1ccc2oc(-c3ccccc3)cc(=O)c2c1`, 78%.
Same read-out and setting: under `Cc1ccc(C(=O)Nc2ccc3ccccc3n2)cc1` stands 58.2%.
For the compound `COc1cc(C2Nc3ccccc3C(=O)N2c2ccc3c(c2)OCCO3)ccc1OCC(C)C` (stereo not drawn), the activity was 63.5%.
Turning to `O=C(Nc1ccc(NC(=O)C2CCCCC2)cn1)c1ccco1`, the activity turned out to be 80.6%.
As to `O=c1c2c(-c3ccccc3)csc2nc2c3ccccc3c(NCCN3CCOCC3)nn12`, the activity was 90.1%.
Consider `O=C(Nc1nc2cc3c(cc2s1)OCCO3)c1ccc([N+](=O)[O-])o1`, for which the activity came to 84.1%.
As to `Oc1ccccc1-c1n[nH]c(-c2ccccc2O)n1`, the activity is 48.6%.
Regarding `Cc1ccc(C2CC(c3cccs3)=NN2C(=O)CCl)cc1` (stereo not drawn), the activity came to 98%.
For `O=c1c2[nH]c3ccc(F)cc3c2ncn1C1CCCCC1`, the activity stood at 49.5%.
